The text below walks through data of PubChem BioAssay (NCI).

Test systems include K-562 leukemia; MALME-3M melanoma; MDA-MB-231 breast; SF-268 CNS; SF-295 CNS; SF-539 CNS; UACC-257 melanoma; M14 melanoma; HCT-15 colon; HT29 colon; SNB-75 CNS; SNB-19 CNS; PC-3 prostate; SK-MEL-5 melanoma; UACC-62 melanoma; LOX IMVI melanoma; SK-MEL-28 melanoma; DU-145 prostate; RXF 393 renal; U251 CNS.
Common to all, as to test: NCI-60 one-dose screen, 48 h (100 = growth as untreated, 0 = no growth, -100 = all killed)
What all share (conditions): 10 µM unless noted

Each structure is given as a SMILES string. The panel holds about 83,000 compounds, 20% with a hit somewhere; the sample as a whole holds those more often.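 Cells were grown in 96-well plates and exposed to the test compound at a single concentration for 48 hours; results are reported as percent growth, with values below 10 considered active.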 A number with no mark means an inactive call. Active and inactive are the calls of the source.

Turning to `Cc1ccc2c(NCCCN(C)C)c3c(C)nn(C)c3nc2c1`, the growth in the test on K-562 leukemia was 9.48% (active); in the test with MALME-3M melanoma it was 52.7%; in the test on MDA-MB-231 breast, 47.6%; with SF-268 CNS it was 33.2%; in the test with SF-295 CNS it was 30.2%; in the test with SF-539 CNS, 36.5%. The growth was 31.8% with UACC-257 melanoma; 42.5% in the test with M14 melanoma; 29% in the test with HCT-15 colon; 18% in the test on HT29 colon; 25.5% with SNB-75 CNS; 63% in the test on SNB-19 CNS. The growth in the test with PC-3 prostate was 29.2%; in the test with SK-MEL-5 melanoma, 51.3%; in the test with UACC-62 melanoma, 58.8%; in the test on LOX IMVI melanoma, 15.5%; in the test with SK-MEL-28 melanoma it was 57.1%.
For the molecule `CN1CCN(Cc2ccc(NC(=O)c3[nH]ncc3Nc3ncnc4sccc34)cc2)CC1`, the growth with DU-145 prostate is 7.12% (active); in the test with MALME-3M melanoma, 16.7%; in the test with MDA-MB-231 breast, -4.43% (active); in the test with RXF 393 renal, -51.1% (active); in the test on SF-268 CNS, -3.74% (active); in the test on SF-295 CNS it was 24%. Moreover, the growth was -30.2% (active) in the test with SF-539 CNS; 33.9% in the test with UACC-257 melanoma; 22.6% with M14 melanoma; 7.97% (active) in the test with HCT-15 colon; 17% in the test on HT29 colon; -32.5% (active) in the test on SNB-75 CNS. In addition, the growth in the test on PC-3 prostate was 6.12% (active); in the test with SK-MEL-5 melanoma it was -5.05% (active); in the test on UACC-62 melanoma, 8.83% (active); with LOX IMVI melanoma, -1.47% (active); with SK-MEL-28 melanoma, 17.8%.
As for `CCOC(=O)C(=Cc1ccccc1F)C(=O)OCC`, the growth in the test on DU-145 prostate was 71.1%; with MALME-3M melanoma it was 94.2%; in the test on MDA-MB-231 breast, 93.3%; in the test with RXF 393 renal, 102%; in the test on SF-268 CNS it was 89.9%; with SF-295 CNS, 111%. The growth in the test on SF-539 CNS was 98%; with UACC-257 melanoma it was 83.2%; in the test on M14 melanoma, 85.8%; in the test with HCT-15 colon, 86.9%; in the test with HT29 colon it was 103%; in the test on SNB-75 CNS it was 83.4%. Besides, the growth with SNB-19 CNS is 104%; in the test with PC-3 prostate, 87.6%; in the test on SK-MEL-5 melanoma it was 92.8%; with UACC-62 melanoma, 94.9%; in the test on LOX IMVI melanoma, 86.4%; in the test on SK-MEL-28 melanoma, 104%.
Take `CN1CCN(c2ccc3nc(-c4ccc5nc(-c6ccc(OCCC(C)(C)C)cc6)[nH]c5c4)[nH]c3c2)CC1`: the growth in the test with DU-145 prostate was -80.9% (active); in the test on MALME-3M melanoma, 18.2%; in the test on MDA-MB-231 breast, -33.3% (active); in the test with RXF 393 renal it was -72.1% (active); in the test with SF-268 CNS it was 56.6%; in the test on SF-295 CNS it was 50.9%. Further, the growth is -72.3% (active) in the test on SF-539 CNS; 110% with UACC-257 melanoma; -11.2% (active) in the test with M14 melanoma; 56.3% in the test with HCT-15 colon; -82.3% (active) with HT29 colon; 90.1% in the test with SNB-75 CNS. Moreover, the growth in the test on SNB-19 CNS is -67.6% (active); in the test with PC-3 prostate, -72.6% (active); in the test on SK-MEL-5 melanoma it was 80.2%; with UACC-62 melanoma it was 88.1%; with LOX IMVI melanoma, -73.7% (active); with SK-MEL-28 melanoma it was -59.2% (active).
For `NCCN1CCN(c2nccc(-c3ccc4ccccc4c3)n2)CC1`, the growth with DU-145 prostate is 84.6%; in the test on MALME-3M melanoma, 60.3%; in the test with MDA-MB-231 breast, 23.8%; in the test on RXF 393 renal it was 43.1%; in the test with SF-268 CNS it was 63.8%; with SF-295 CNS it was 90.1%. In addition, the growth in the test with SF-539 CNS was -4.96% (active); in the test with UACC-257 melanoma, 68.4%; in the test on M14 melanoma, -66.8% (active); in the test with HCT-15 colon, 4.28% (active); with HT29 colon, -33.6% (active); in the test on SNB-75 CNS it was 82.1%. The growth in the test with SNB-19 CNS is 63.9%; with PC-3 prostate it was 45.6%; in the test on SK-MEL-5 melanoma, 54.9%; in the test on UACC-62 melanoma it was -65.3% (active); with LOX IMVI melanoma, -64.8% (active); with SK-MEL-28 melanoma it was -43.4% (active).
As for `CC(C)c1c(C(=O)Nc2ccccc2)c(-c2ccccc2)c(-c2ccc(F)cc2)n1CC[C@@H]1CC=CC(=O)O1`, the growth in the test with DU-145 prostate is 26.3%; in the test with MALME-3M melanoma it was 8.81% (active); with MDA-MB-231 breast, -25.6% (active); in the test with RXF 393 renal, -84.5% (active); in the test with SF-268 CNS, -33.3% (active); in the test on SF-295 CNS, 82.3%. For the same molecule, the growth was -18.5% (active) in the test on SF-539 CNS; 16.9% with UACC-257 melanoma; -11.2% (active) in the test with M14 melanoma; -42.7% (active) with HCT-15 colon; -35.6% (active) in the test on HT29 colon; -25% (active) in the test with SNB-75 CNS. Further, the growth in the test on SNB-19 CNS was 14.2%; with PC-3 prostate it was -39.2% (active); with SK-MEL-5 melanoma, 21.7%; in the test on UACC-62 melanoma, 18.9%; in the test on LOX IMVI melanoma it was -75.4% (active); in the test on SK-MEL-28 melanoma, -57.1% (active).
As for `COc1ccc(-c2cc(-c3cccnc3)nc3sc4c(=O)n(-c5ccc(C)cc5)nnc4c23)cc1OC`, the growth in the test with DU-145 prostate was 107%; in the test on MALME-3M melanoma, 96%; in the test with MDA-MB-231 breast, 79.6%; in the test on RXF 393 renal it was 101%; in the test on SF-268 CNS, 101%; with SF-295 CNS, 96.6%. The growth in the test on SF-539 CNS was 93.4%; in the test on UACC-257 melanoma, 104%; in the test with M14 melanoma, 104%; in the test with HCT-15 colon, 103%; in the test with HT29 colon, 105%; in the test with SNB-75 CNS, 85.8%. The growth was 104% with U251 CNS; 95.8% in the test with PC-3 prostate; 97.4% in the test with SK-MEL-5 melanoma; 98.7% with UACC-62 melanoma; 97.2% in the test with LOX IMVI melanoma; 99.9% in the test with SK-MEL-28 melanoma.
Regarding `O=C(Cn1cc(CN2C(=O)c3ccccc3S2(=O)=O)nn1)Nc1ccc([N+](=O)[O-])cc1Cl`, the growth with DU-145 prostate was 105%; with MALME-3M melanoma, 101%; with MDA-MB-231 breast, 90%; in the test on RXF 393 renal, 110%; in the test with SF-268 CNS, 100%; with SF-295 CNS it was 108%. In addition, the growth in the test on SF-539 CNS is 101%; in the test with UACC-257 melanoma, 98.6%; with M14 melanoma it was 106%; in the test with HCT-15 colon it was 102%; in the test with HT29 colon, 108%; with SNB-75 CNS, 97.4%. The growth in the test with SNB-19 CNS is 98.2%; in the test with PC-3 prostate, 95.4%; with SK-MEL-5 melanoma it was 99.7%; with UACC-62 melanoma, 81.8%; in the test with LOX IMVI melanoma it was 92.1%; with SK-MEL-28 melanoma, 97%.
